This is one part of a sample in which hits are shown more often than they occur.
ER stress surv: ER stress cell death inhibition. CSM14.1 thapsigargin ER stress survival, ATP luminescence. 48,000 compounds, 0.33% hits. relative survival (cellular ATP), % at 15 µg/mL (by protocol);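 active means survival measured by cellular ATP above 50% at 15 µg/ml in the first screen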;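 further: cell death triggered by about 15 µM thapsigargin; ATP read 24 h after thapsigargin was added; plate controls were thapsigargin with DMSO for no effect and DMSO without thapsigargin for full effect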
* = called active by the depositor.

How did COc1ccc(C2CC(=O)C3=C(C2)Nc2ccccc2NC3c2cc3c(cc2Cl)OCO3)cc1 (configuration not stated) do in these assays?
ER stress surv: 7

Results for Cc1cc(NC(=O)c2ccc(-c3ccc(Cl)cc3)o2)ccc1NC(=O)c1ccco1 ?
ER stress surv: 62*

How did CCCCCCCN(C(=S)Nc1ccc(F)cc1)C1CC(=O)N(c2ccc(OCCC)cc2)C1=O (configuration not stated) do in these assays?
ER stress surv: -3

Results for COc1ccc(C(=O)N2CCN(Cc3cc(OC)c(OC)c(OC)c3)CC2)cc1OC ?
ER stress surv: -1

Results for COc1ccc(CN2CCN(C(=O)c3ccc([N+](=O)[O-])cc3)CC2)cc1OCc1ccccc1 ?
ER stress surv: 72*

How did O=C1CC(c2ccccc2)CC2=C1C(c1ccc(Cl)c([N+](=O)[O-])c1)Nc1ccccc1N2 (configuration not stated) do in these assays?
ER stress surv: 100*

Results for O=C1CC(c2ccc3c(c2)OCO3)CC2=C1C(c1ccc(C(F)(F)F)cc1)Nc1ccccc1N2 (configuration not stated) ?
ER stress surv: 122*

Results for N#CCC(=O)N1CCN(C(c2ccccc2)c2ccccc2)CC1 ?
ER stress surv: -4

Results for Cc1ccc(/C(N)=N/OC(=O)c2ccccc2F)cc1 ?
ER stress surv: 8

Results for Cc1cc(C(=O)Nc2ccc3ncccc3c2)ccc1[N+](=O)[O-] ?
ER stress surv: -1

What do the screens show for `CC(=O)C1=C(Nc2ccccc2)CC(C)(O)C(C(C)=O)C1c1ccccc1F` (configuration not stated)?
ER stress surv: -4

What do the screens show for `CCN1C(=O)c2cccc3c(NC(=O)c4ccc(Oc5ccccc5)cc4)ccc1c23`?
ER stress surv: 9

What do the screens show for `CCOc1ccc(Nc2nc(-c3ccccn3)cs2)cc1`?
ER stress surv: 1

How did Cc1cccc(-n2c(C)cc(/C=C3/SC(=S)NC3=O)c2C)c1 do in these assays?
ER stress surv: 0

Results for CC1CC(Nc2ccccc2)c2ccccc2N1C(=O)/C=C/c1ccco1 (configuration not stated) ?
ER stress surv: 51*

How did COc1ccc(C(=O)N2CCN(Cc3cc(OC)c(O)c(OC)c3)CC2)cc1 do in these assays?
ER stress surv: -4

What do the screens show for `Cc1nc(-c2cccc(NC(=O)c3cccnc3)c2)cs1`?
ER stress surv: -1

How did CCN(CC)S(=O)(=O)c1ccc(C(=O)Nc2sc3c(c2C(N)=O)CCCC3)cc1 do in these assays?
ER stress surv: 8

Results for CCc1ccc(-n2c(C)cc(/C=N/NC(=O)c3ccncc3)c2C)cc1 ?
ER stress surv: 31

How did COc1ccc(N(Cc2ccc(C(=O)NC3CCCCC3)cc2)S(=O)(=O)c2ccccc2)cc1 do in these assays?
ER stress surv: 9

How did COc1ccc(N2C(=O)c3ccccc3NC2c2ccc(OC)c(CN3C(=O)c4ccccc4C3=O)c2)cc1 (configuration not stated) do in these assays?
ER stress surv: 10

Results for Cc1ccc(Cl)cc1NC(=O)c1cc(Cl)ccc1Cl ?
ER stress surv: 2

How did CCOc1ccccc1NC(=O)c1c(NC(=O)C(C)Oc2cccc(Cl)c2)sc2c1CCC2 (configuration not stated) do in these assays?
ER stress surv: -1

Results for N#CC(C#N)=Cc1cn(-c2ccccc2)nc1-c1ccc(-c2ccc([N+](=O)[O-])cc2)o1 ?
ER stress surv: 4

How did CCN(CC)c1ccc(Nc2nc(-c3sc(N)nc3C)cs2)cc1 do in these assays?
ER stress surv: 72*

What do the screens show for `O=C(COc1ccccc1[N+](=O)[O-])Nc1ccc(OC(F)(F)F)cc1`?
ER stress surv: 7

How did Cc1nc(C)c(-c2csc(Nc3ccc(O)cc3)n2)s1 do in these assays?
ER stress surv: 2

What do the screens show for `CC1=Nc2ccccc2/C1=C\c1sc(=S)n(-c2cccc(F)c2)c1O`?
ER stress surv: 10

Results for O=C(c1ccccc1Br)N(C1CCCCC1)C1CCCCC1 ?
ER stress surv: 5

What do the screens show for `O=C1CC(c2ccccc2)CC2=C1C(c1ccc(Br)cc1)Nc1ccccc1N2` (configuration not stated)?
ER stress surv: 12

What do the screens show for `CCOC(=O)/C(=C/C=C/N(C1CCCCC1)C1CCCCC1)C(C)=O`?
ER stress surv: 50*

How did CCn1c2ccccc2c2cc(CN3CCN(C(=O)CC(C)C)CC3)ccc21 do in these assays?
ER stress surv: 63*

How did COc1ccc2ccccc2c1-c1nnc2ccc3ccccc3n12 do in these assays?
ER stress surv: 7

How did Cc1nn(-c2ccccc2)c2sc(C(=O)N/N=C/c3cc4c(cc3[N+](=O)[O-])OCO4)cc12 do in these assays?
ER stress surv: 2

How did COc1ccc(CN2CCN(C(=O)c3ccc(F)cc3)CC2)cc1OCc1ccccc1 do in these assays?
ER stress surv: 53*

Results for COC(=O)CCN1C(=O)/C(=C\C=C\c2ccccc2)SC1=S ?
ER stress surv: 3

How did COC(=O)c1cc(-c2ccc(C)cc2)nc2ccccc12 do in these assays?
ER stress surv: 0

What do the screens show for `CCCC(=O)NNC(=O)c1ccccc1C`?
ER stress surv: 65*

How did O=C1CC(c2ccc(Cl)cc2)CC2=C1C(c1ccccc1F)Nc1ccccc1N2 (configuration not stated) do in these assays?
ER stress surv: 6

How did COc1ccc(C(=O)N2CCN(Cc3ccccc3)CC2)cc1[N+](=O)[O-] do in these assays?
ER stress surv: 14

How did O=C1S/C(=C\c2ccc(-c3ccc([N+](=O)[O-])cc3)o2)C(=O)N1c1ccccc1 do in these assays?
ER stress surv: -2

How did COCCCNC(=O)/C(=C\c1ccc(N(C)C)cc1)NC(=O)c1ccc(C)cc1 do in these assays?
ER stress surv: 8

What do the screens show for `CCN1C(=O)/C(=C\c2ccc(-c3ccc([N+](=O)[O-])cc3)o2)SC1=S`?
ER stress surv: 7

Results for CCOC(=O)/C(C(C)=O)=C(\C=C\N(C)C)N(C)C ?
ER stress surv: -7

Results for Cc1ccc(NC(=O)c2ccc3c(c2)OCO3)cc1[N+](=O)[O-] ?
ER stress surv: 1

Results for COc1ccc(-c2cc(C(=O)Nc3cccc(F)c3)c3ccccc3n2)cc1OC ?
ER stress surv: 1

How did O=c1/c(=C/c2cccc(C(F)(F)F)c2)sc2nc3ccccc3n12 do in these assays?
ER stress surv: -2

How did O=C(O)COc1ccccc1/C=N/NC(=O)/C(=C\c1ccc2c(c1)OCO2)NC(=O)c1ccccc1 do in these assays?
ER stress surv: -4

What do the screens show for `FC(F)(F)c1ccc(-c2noc(-c3ccc(Br)cc3)n2)cc1`?
ER stress surv: 7

What do the screens show for `COc1ccccc1CC(=O)Nc1ccc(Br)cc1`?
ER stress surv: 7

What do the screens show for `Cc1ccn2c(-c3csc(Nc4cccc(O)c4)n3)c(C)nc2c1`?
ER stress surv: 40

What do the screens show for `Cc1ccc(NC(=S)NC(=O)c2cccnc2)cc1Br`?
ER stress surv: -1

Results for O=C(c1ccc([N+](=O)[O-])cc1)N1CCN(Cc2cccc(Cl)c2)CC1 ?
ER stress surv: 0

What do the screens show for `COc1cc(CN2CCN(C(=O)c3ccc([N+](=O)[O-])cc3)CC2)cc(OC)c1OC`?
ER stress surv: 9

Results for COc1ccc(C2Nc3ccccc3C(=O)N2c2ccccc2)cc1CN1C(=O)c2ccccc2C1=O (configuration not stated) ?
ER stress surv: 5

What do the screens show for `O=C(c1ccc([N+](=O)[O-])cc1)N1CCN(Cc2cccc3ccccc23)CC1`?
ER stress surv: 63*

How did Cc1nnc(SCC(=O)N2c3ccccc3C(C)(c3ccc(Br)cc3)CC2(C)C)s1 (configuration not stated) do in these assays?
ER stress surv: -2

How did Cc1ccsc1/C=C(/C#N)c1nc(-c2ccc(Br)cc2)cs1 do in these assays?
ER stress surv: 5

What do the screens show for `O=C1CC(c2ccccc2)CC2=C1C(c1ccco1)Nc1ccccc1N2` (configuration not stated)?
ER stress surv: 2

Bioassay records as filed in PubChem BioAssay.
